According to PubChem BioAssay (NCATS):
The source made the active and inactive calls. The call rests on the fitted dose curve; in most records, active means well fitted curve in the direction sought with a large enough effect; inconclusive means small, poorly fitted or top-dose-only effect, or effect the other way, or another doubt; inactive means no such curve, though single readings can be large or run the other way.

Assay: qHTS for Inhibitors of Cell Surface uPA Generation: Validation Assay (AID 493164);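 further: RAW 264.7 macrophage cells exposed to compound for 18 h; 0% is about no effect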
Settings: mouse cells, plasminogen activation; series mostly up to 38.3 µM; activity change: at the top concentration
Excerpt: NIH Chemical Genomics Center [NCGC]
NIH Molecular Libraries Probe Centers Network [MLPCN]
Assay Submitter (PI): Thomas Bugge
The overall objective of this project is to perform a quantitative high throughput screen (qHTS) to identify novel compounds that inhibit the generation of cell surface urokinase activity. The urokinase plasminogen activator (uPA) is one of the two primary endogenous systems that mediate plasminogen activation into plasmin. Members of this system, including uPA and its receptor (uPAR), are overexpressed in several malignant tumors. This system plays a major role in adhesion, migration, invasion and metastasis of cancer cells. Small molecule inhibitors of the uPA system will serve as probes to understand the molecular mechanisms of the uPA cascade and better understanding the microenvironmental circumstances that facilitate the activation of plasminogen by uPA, and finally may provide novel candidate agents for anticancer drug therapy.
[…] […] Upon inhibition of the uPA activation cascade, the subsequent cell surface uPA activity-dependent translocation of LF into the cytoplasm is inhibited. ATP-Lite is used to measure intracellular ATP concentrations, which remain increased if LF entry into the cytoplasm is inhibited. This validation assay was performed using a small set of validation compounds.
uPA assay protocol summary:
RAW 264.7 cells were maintained in DMEM medium (Invitrogen, Carlsbad, CA) at 37C under a humidified atmosphere containing 5% CO2 and 95% air. The medium contained 10% FBS, 1 mM sodium pyruvate and 50 U/ml penicillin/streptamycin (Invitrogen, Carlsbad, CA). All compounds were screened as 7-point titration from 2.45 nM to 38.3 uM final concentration. The assay was performed in 1536-well format plate as follows:
1.Dispensing RAW 264.7 cells into 1536-well, white walled tissue culture plates at a density of 4000 cells/well (4 uL).
2.Incubation at 37 C in a 5% CO2 incubator overnight.
3.Serially diluting compounds (1:5 serial dilution; 0.0024 uM to […] final concentration) in 23 nl DMSO.
5.Incubating the compound and reagent-treated plates for 18 hours at 37 C in a 5% CO2 incubator.
6.Adding ATP-Lite (3 ul).
7.Reading plates by ViewLux with an exposure length of 5 seconds.

SMILES	activity change
C[C@]12Cc3cn4c(nc3C=C1CCC1C2CC[C@@]2(C)[C@H]1CC[C@@]2(O)C#N)nc1ccccc14 (stereo not given in full)	2.05% (inactive)
O=C1CC[C@@]2(O)C3Cc4ccc(O)c5c4C2(CCN3CC2CC2)[C@H]1O5 (stereo not given in full)	-1.3% (inactive)
CN1CCc2cc(O)cc3c2[C@H]1Cc1ccc(O)c(O)c1-3	1.06% (inactive)
Cc1o[nH]c(=O)c1CC(N)C(=O)O (stereo not given)	0.548% (inactive)
Ic1ccccc1CNC1C2CCN(CC2)C1C(c1ccccc1)c1ccccc1 (stereo not given)	2.09% (inactive)
Oc1ccc2c3c1O[C@H]1c4[nH]c5ccccc5c4C[C@@]4(O)C(C2)N(CC2CC2)CCC314 (stereo not given in full)	-1.98% (inactive)
CCCCCCC(C)(C)c1ccc([C@@H]2C[C@H](O)CC[C@H]2CCCO)c(O)c1	0.674% (inactive)
C[N+]1(C)CCc2cc3c(cc2[C@H]1[C@@H]1OC(=O)c2c1ccc1c2OCO1)OCO3	-0.813% (inactive)
CCCn1c(=O)c2[nH]c(C3CCCC3)nc2n(CCCOC(=O)c2ccc(S(=O)(=O)F)cc2)c1=O	1.5% (inactive)
C=CCN1CCC23c4c5ccc(O)c4O[C@H]2C(=O)CC[C@@]3(O)C1C5 (stereo not given in full)	-0.665% (inactive)
C[N+](C)(C)CCOC(=O)CBr	-0.961% (inactive)
NNC(N)=O	-1.73% (inactive)
O=c1c2ccccc2[se]n1-c1ccccc1	1.53% (inactive)
NC(CCCCCP(=O)(O)O)C(=O)O (stereo not given)	-0.137% (inactive)
CCCN(CCC)[C@@H]1CCc2cccc(O)c2C1	-0.258% (inactive)
NCCc1ccc(S(=O)(=O)F)cc1	0.771% (inactive)
C=CCN(C1=NCCN1)c1c(Cl)cccc1Cl	-0.996% (inactive)
CC(C)[C@@]1(NC(=O)[C@@H]2C[C@@H]3c4cccc5[nH]cc(c45)C[C@H]3N(C)C2)O[C@@]2(O)[C@@H]3CCCN3C(=O)[C@H](Cc3ccccc3)N2C1=O	0.454% (inactive)
CC(N)c1cccc(Cl)c1Cl (stereo not given)	-1.64% (inactive)
COc1ccc2[nH]cc(CCN)c2c1	1.18% (inactive)

SMILES	activity change
C[N+]1(C)C2CCC1CC(OC(=O)c1c[nH]c3ccccc13)C2 (stereo not given)	-0.0866% (inactive)
C[C@H](N)CN1CCc2ccc(Br)cc21	-1.46% (inactive)
N=C(N)c1ccc(CS(=O)(=O)F)cc1	-0.533% (inactive)
C=CCN1C[C@@H](C)N([C@H](c2ccc(C(=O)N(CC)CC)cc2)c2cccc(OC)c2)C[C@@H]1C	-1.29% (inactive)
C[C@@H]1O[C@H](C[N+](C)(C)C)CS1	-1.38% (inactive)
NC(=O)CI	0.526% (inactive)
COc1ccc2c(c1)[C@@]13CCCC[C@H]1[C@@H](C2)NCC3	-2.07% (inactive)
NCCc1c[nH]c2ccc(C(N)=O)cc12	0.665% (inactive)
Cc1sc2ccccc2c1CC1=NCCN1	-0.84% (inactive)
NCC(CP(=O)(O)O)c1ccc(Cl)cc1 (stereo not given)	-0.61% (inactive)
CC(N)[C@H](O)c1ccc(O)c(O)c1 (stereo not given in full)	1.45% (inactive)
CC(C)(C)c1cc(C=C(C#N)C#N)cc(C(C)(C)C)c1O	1.79% (inactive)
NCCCP(=O)(O)O	0.576% (inactive)
CCCN(CCC)CCc1c[nH]c2ccc(C(N)=O)cc12	-1.11% (inactive)
N[C@@H](CCl)C(=O)O	1.75% (inactive)
COc1ccc2c(c1)C13CCCCC1C(C2)N(C)CC3 (stereo not given)	-0.731% (inactive)
C[N+]1(C)CCOC(O)(c2ccc(-c3ccc(C4(O)C[N+](C)(C)CCO4)cc3)cc2)C1 (stereo not given)	0.568% (inactive)
C[N+](C)(C)CC#CCN1CCCC1=O	-1.15% (inactive)
C[C@H](Cc1ccc2c(c1)OC(C(=O)O)(C(=O)O)O2)NC[C@H](O)c1cccc(Cl)c1	-0.825% (inactive)
O=[N+]([O-])c1cc(O)c(O)c([N+](=O)[O-])c1	0.829% (inactive)
